According to PubChem BioAssay (NCATS):
Values joined by “and” are separate entries in the source; they are usually repeats but may differ in a detail not shown here. Equal entries are not always repeated. Inconclusive results are not listed. Entries that show only a call come without a potency. Active and inactive are the calls of the source. Unless noted, calls come from the whole dose curve.

Legend:
[1] = Cell Viability - HepG2 (AID 433); conditions: qHTS;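 note: potency is the fitted concentration of half-maximal effect; cells exposed to compound for 40 hours; potency for ATP loss meaning cytotoxicity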
How it was run: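 HepG2 cells, 1500 per well, treated 40 hr at 37 °C in complete medium; viability from intracellular ATP by CellTiter-Glo luminescence. Normalized to DMSO and 100 uM tamoxifen; AC50 from Hill fit of qHTS concentration-response.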

[2] = Cell Viability - MRC5 (AID 434); conditions: MRC5 lung fibroblast viability, qHTS;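 note: potency is the fitted concentration of half-maximal effect; cells exposed to compound for 40 hours at 37 °C; potency reflects cytotoxicity seen as loss of intracellular ATP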
How it was run: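 AC50 values come from Hill-equation fits of intracellular ATP loss, measured by CellTiter-Glo luminescence. Normal lung fibroblasts (MRC5) had 40 hr compound treatment at 37 C, normalized between DMSO and 100 uM tamoxifen.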

[3] = Cell Viability - LYMP2-001 (AID 921; active = well fitted curve in the direction sought with a large enough effect; an effect the other way counts as inactive or inconclusive;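 note: cells exposed to compound for 24 h at 37 °C; nearly all actives have a fitted effect of over 70% in size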); conditions: LYMP2-001 lymphoblastoid cell viability; series mostly up to 92.2 µM
How it was run: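 Human lymphoblastoid LYMP2-001 cells, 2500 per well, in complete medium, treated 24 h at 37 C. Viability from cellular ATP by CellTiter-Glo luminescence; AC50 from Hill-equation fits of qHTS concentration-response.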

[4] = MultiTox-Fluor Cytotoxicity Assay - LYMP1-002 - Dead Cells (AID 960; active = well fitted curve in the direction sought with a large enough effect; an effect the other way counts as inactive or inconclusive; note: nearly all actives have a fitted effect of over 60% in size); conditions: LYMP1-002 lymphoblastoid cells, dead-cell protease fluorescence; series mostly up to 46.1 µM
How it was run: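 Cells were plated, rested 5 hr, then treated with compound dilution series for 16 hr at 37 C. After adding substrate reagent and 60 min at room temperature, dead-cell protease fluorescence gave concentration-response curves fitted by the Hill equation.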

[5] = qHTS assay for small molecule antagonists of peroxisome proliferator-activated receptor delta signaling (AID 588535; active = well fitted inhibition curve with a large enough effect in the signal ratio, with a control signal flat, not every such curve was filed as active; the % refers to the signal ratio;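 for max response: cells co-treated with a PPAR-delta agonist as stimulator during compound exposure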); conditions: HEK293T PPARd-UAS-bla, beta-lactamase FRET ratio, 18 h; 460 nm channel
How it was run: (§1)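 Titrations were run on PPAR-delta-UAS-bla HEK293T cells in charcoal/dextran-stripped serum, incubated 18 h at 37 C. CCF4 fluorescence (460/530 nm) after 2 h RT; Hill equation yields IC50 and maximal response.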

[6] = molecular target: Peroxisome proliferator-activated receptor delta (Homo sapiens) (UniProt Q03181); test: as above; conditions: HEK293T PPARd-UAS-bla, beta-lactamase FRET ratio, 18 h; series mostly up to 76.7 µM
Peroxisome proliferator-activated receptor delta (Homo sapiens), sequence (Q03181 whole entry, looked up): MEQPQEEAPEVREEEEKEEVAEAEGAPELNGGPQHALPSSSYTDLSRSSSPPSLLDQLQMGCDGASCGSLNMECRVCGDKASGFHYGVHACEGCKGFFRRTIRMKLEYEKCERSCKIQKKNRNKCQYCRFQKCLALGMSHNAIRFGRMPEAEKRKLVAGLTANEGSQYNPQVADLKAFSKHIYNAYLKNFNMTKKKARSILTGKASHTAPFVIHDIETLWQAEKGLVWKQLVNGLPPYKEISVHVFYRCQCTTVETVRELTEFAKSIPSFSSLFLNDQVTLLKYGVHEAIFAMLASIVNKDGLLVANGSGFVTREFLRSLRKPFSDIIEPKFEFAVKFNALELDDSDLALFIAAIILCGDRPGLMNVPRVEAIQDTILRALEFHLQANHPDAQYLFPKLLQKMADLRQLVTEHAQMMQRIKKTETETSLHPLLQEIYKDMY
How it was run: as §1

[7] = molecular target: Peroxisome proliferator-activated receptor gamma (Homo sapiens) (UniProt P37231); test: qHTS assay for small molecule agonists of peroxisome proliferator-activated receptor gamma signaling (AID 588536; active = well fitted curve in the direction sought with a large enough effect in the signal ratio, with a control signal flat, not every such curve was filed as active; the % refers to the signal ratio); conditions: HEK293 PPARg-UAS-bla, beta-lactamase ratio, 16 h, percent of rosiglitazone response, DMSO as zero; series mostly up to 76.7 µM
Peroxisome proliferator-activated receptor gamma (Homo sapiens), sequence (P37231 whole entry, looked up): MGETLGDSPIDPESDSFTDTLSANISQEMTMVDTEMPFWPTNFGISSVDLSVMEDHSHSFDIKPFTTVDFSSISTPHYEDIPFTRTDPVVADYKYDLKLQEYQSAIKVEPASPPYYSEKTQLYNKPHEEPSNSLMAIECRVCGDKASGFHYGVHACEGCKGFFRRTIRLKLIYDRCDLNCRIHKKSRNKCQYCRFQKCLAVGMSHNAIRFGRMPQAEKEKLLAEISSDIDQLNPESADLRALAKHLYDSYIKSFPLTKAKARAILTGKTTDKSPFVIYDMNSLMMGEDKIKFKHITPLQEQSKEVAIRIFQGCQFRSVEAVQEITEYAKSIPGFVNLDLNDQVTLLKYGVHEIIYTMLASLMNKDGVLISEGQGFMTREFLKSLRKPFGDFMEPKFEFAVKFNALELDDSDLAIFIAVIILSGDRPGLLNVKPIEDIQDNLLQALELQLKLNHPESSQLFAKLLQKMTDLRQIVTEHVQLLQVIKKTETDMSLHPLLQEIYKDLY
How it was run: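 Compound treatment: 16 h, 37 C, HEK293 GeneBLAzer cells. Detection: CCF4, 2 h RT. Values: Hill-fit EC50, efficacy as % of 2 uM rosiglitazone.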

[8] = molecular target: Peroxisome proliferator-activated receptor gamma (Homo sapiens) (UniProt P37231); test: qHTS assay for small molecule antagonists of peroxisome proliferator-activated receptor gamma signaling (AID 588537; active = well fitted inhibition curve with a large enough effect in the signal ratio, with a control signal flat, not every such curve was filed as active; the % refers to the signal ratio;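 note: reporter cells co-stimulated with 50 nM rosiglitazone agonist during compound treatment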); conditions: HEK293 PPARg-UAS-bla, beta-lactamase ratio, antagonist mode; series mostly up to 76.8 µM
How it was run: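 Antagonist-mode β-lactamase reporter screen run as a titration series. HEK293 PPARγ-UAS-bla cells are stimulated with rosiglitazone (50 nM final) for 16 h, then CCF4 is read at 460/530 nm. Data are scaled between DMSO and rosiglitazone and fitted to the Hill equation.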

[9] = molecular target: Vitamin D3 receptor (Homo sapiens) (UniProt P11473); test: qHTS assay for small molecule antagonists of vitamin D receptor signaling (AID 588541); conditions: HEK293T VDR-UAS-bla, beta-lactamase ratio, antagonist mode; series mostly up to 76.7 µM;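 note: receptor activated by calcitriol during compound treatment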
Vitamin D3 receptor (Homo sapiens), sequence (P11473 whole entry, looked up): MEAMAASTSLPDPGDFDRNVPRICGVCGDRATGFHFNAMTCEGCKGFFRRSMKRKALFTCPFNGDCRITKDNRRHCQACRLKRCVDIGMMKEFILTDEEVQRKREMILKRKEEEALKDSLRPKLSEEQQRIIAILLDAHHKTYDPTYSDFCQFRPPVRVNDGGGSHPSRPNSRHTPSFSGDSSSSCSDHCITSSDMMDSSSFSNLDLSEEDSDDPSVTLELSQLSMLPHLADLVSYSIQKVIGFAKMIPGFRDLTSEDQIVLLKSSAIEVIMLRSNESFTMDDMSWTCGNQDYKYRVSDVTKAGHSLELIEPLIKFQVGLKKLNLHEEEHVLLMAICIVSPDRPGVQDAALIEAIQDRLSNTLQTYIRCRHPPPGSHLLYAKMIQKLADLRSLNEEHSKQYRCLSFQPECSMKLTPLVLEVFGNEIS
How it was run: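 Antagonist-mode beta-lactamase reporter assay: HEK293T VDR-UAS-bla cells were exposed to titrated compound alongside 1-alpha,25-dihydroxyvitamin D3 at 3 nM final for 16 h. Values were normalized to the 50 nM agonist control and DMSO basal, with IC50 and efficacy from Hill equation fits.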

[10] = molecular target: Vitamin D3 receptor (Homo sapiens) (UniProt P11473); test: qHTS assay for small molecule agonists of vitamin D receptor signaling (AID 588543); conditions: HEK293T VDR-UAS-bla, beta-lactamase ratio, 16 h; series mostly up to 76.8 µM
How it was run: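 VDR-UAS-bla HEK293T cells, 2000/well, 2% charcoal-stripped FBS; compound titration 16 h at 37 C; CCF4 beta-lactamase ratio read. Normalized to 50 nM 1-alpha,25-dihydroxyvitamin D3 (100%) and DMSO; Hill fit gives EC50, efficacy.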

[11] = molecular target: Thyroid hormone receptor beta (Homo sapiens) (UniProt P10828); test: qHTS assay for small molecule antagonists of thyroid hormone receptor beta signaling (AID 588547; active = well fitted inhibition curve with a large enough effect in the signal ratio, with a control signal flat, not every such curve was filed as active; the % refers to the signal ratio;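 note: cells stimulated with 0.4 nM T3 agonist during compound exposure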); conditions: TR-UAS-bla HEK293, beta-lactamase ratio, antagonist mode, 18 h
Thyroid hormone receptor beta (Homo sapiens), sequence (P10828 whole entry, looked up): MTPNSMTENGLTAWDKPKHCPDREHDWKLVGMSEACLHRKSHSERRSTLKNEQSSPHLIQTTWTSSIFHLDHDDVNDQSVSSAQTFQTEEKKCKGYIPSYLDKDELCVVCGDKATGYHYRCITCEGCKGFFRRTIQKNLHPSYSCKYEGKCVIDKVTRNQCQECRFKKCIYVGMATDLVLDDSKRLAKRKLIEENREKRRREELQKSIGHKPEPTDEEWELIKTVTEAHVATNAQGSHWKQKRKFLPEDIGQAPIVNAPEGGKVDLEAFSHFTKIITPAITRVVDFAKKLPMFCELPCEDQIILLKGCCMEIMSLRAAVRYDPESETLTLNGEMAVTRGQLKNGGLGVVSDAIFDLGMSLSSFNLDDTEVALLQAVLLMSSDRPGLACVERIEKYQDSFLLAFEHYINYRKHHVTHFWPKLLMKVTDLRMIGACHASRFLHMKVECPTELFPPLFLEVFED
How it was run: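 Inhibition of T3-driven (0.4nM final) beta-lactamase reporter activity was measured over 0.59 nM to 92 uM compound after 18 h at 37 C. The cells were GripTite HEK293 TR-UAS-bla in charcoal/dextran-stripped serum, with CCF4 ratio read-out and IC50 from Hill fits.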

[12] = qHTS assay for small molecule agonists of the antioxidant response element (ARE) signaling pathway (AID 651741; active = well fitted activation curve with a large enough effect in the signal ratio; the % refers to the signal ratio; note: potency is the fitted concentration of half-maximal effect); conditions: HepG2 ARE-bla reporter, beta-lactamase FRET ratio, 16 h; series mostly up to 96 µM
How it was run: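 Beta-lactamase reporter under ARE control in HepG2 cells, 2,000 per well, was induced by 16 h compound treatment at 37 C. Read-out was fluorescence from LiveBLAzer B/G FRET substrate after 2 h at room temperature.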

[13] = qHTS assay for small molecule activators of the nuclear factor-kappa B (NF-kB) signaling pathway (AID 651749; active = well fitted activation curve with a large enough effect in the signal ratio; the % refers to the signal ratio); conditions: NF-kB-bla ME-180 cells, beta-lactamase FRET ratio, 16 h; stronger effect = higher value
How it was run: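 Activation measured after 16 hr compound treatment at 37C, 5% CO2, of 2,000 ME-180 cells/well stably expressing an NF-kB response element–driven beta-lactamase reporter, via FRET-disruption fluorescence.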

[14] = molecular target: Glucocorticoid receptor (Homo sapiens) (UniProt P04150); test: qHTS assay for small molecule agonists of glucocorticoid receptor signaling (AID 588532; active = well fitted curve in the direction sought with a large enough effect in the signal ratio, with a control signal flat; the % refers to the signal ratio); conditions: HeLa MMTV-bla, beta-lactamase ratio, agonist, 18 h; stronger effect = higher value; percent of dexamethasone control, DMSO zero
Glucocorticoid receptor (Homo sapiens), sequence (P04150 whole entry, looked up): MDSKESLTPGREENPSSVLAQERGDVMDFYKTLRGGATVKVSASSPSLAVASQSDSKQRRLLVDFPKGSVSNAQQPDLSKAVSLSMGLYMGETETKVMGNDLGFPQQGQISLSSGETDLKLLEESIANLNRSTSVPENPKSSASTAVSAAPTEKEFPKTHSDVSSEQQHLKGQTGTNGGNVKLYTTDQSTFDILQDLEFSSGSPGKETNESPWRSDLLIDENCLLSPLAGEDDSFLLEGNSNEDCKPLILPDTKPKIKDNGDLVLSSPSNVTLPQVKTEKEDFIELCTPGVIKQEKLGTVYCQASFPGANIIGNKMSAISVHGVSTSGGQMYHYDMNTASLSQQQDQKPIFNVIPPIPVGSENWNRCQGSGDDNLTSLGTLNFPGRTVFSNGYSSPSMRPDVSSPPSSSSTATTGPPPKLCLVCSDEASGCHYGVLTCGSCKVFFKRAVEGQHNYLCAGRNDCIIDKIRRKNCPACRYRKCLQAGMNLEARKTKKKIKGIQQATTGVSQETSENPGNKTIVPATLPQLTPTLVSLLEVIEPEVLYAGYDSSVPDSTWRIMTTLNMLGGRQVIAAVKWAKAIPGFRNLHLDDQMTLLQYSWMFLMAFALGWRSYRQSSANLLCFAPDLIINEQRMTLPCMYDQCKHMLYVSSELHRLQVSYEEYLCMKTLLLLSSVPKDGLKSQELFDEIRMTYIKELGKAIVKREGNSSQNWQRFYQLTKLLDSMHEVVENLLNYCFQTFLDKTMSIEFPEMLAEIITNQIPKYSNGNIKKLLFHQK
How it was run: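 Using MMTV-bla HeLa cells in medium with 1% stripped FBS and 25 mM HEPES, compounds were titrated and incubated overnight-length (18 h). Beta-lactamase cleavage of CCF4 was quantified by dual-emission fluorescence.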

[15] = molecular target: Glucocorticoid receptor (Homo sapiens) (UniProt P04150); test: qHTS assay for small molecule antagonists of glucocorticoid receptor signaling (AID 588533; active = well fitted inhibition curve with a large enough effect in the signal ratio, with a control signal flat, not every such curve was filed as active; the % refers to the signal ratio;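 note: cells stimulated with 2 nM dexamethasone as agonist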); conditions: HeLa MMTV-bla, GRE beta-lactamase ratio, antagonist mode, 18 h; series mostly up to 76.8 µM
How it was run: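 Antagonist-mode qHTS: compound titrations added to GRE-bla HeLa cells, then dexamethasone 2 nM final; 18 h, 37 C. CCF4 FRET fluorescence normalized to dexamethasone and DMSO; IC50 from Hill fit.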

[16] = qHTS assay for small molecule antagonists of the retinoid-related orphan receptor gamma (ROR-gamma) signaling pathway - cell viability counter screen (AID 720652; active = well fitted curve in the direction sought with a large enough effect in the repeat runs; an effect the other way counts as inactive or inconclusive;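 note: CHO reporter cells with doxycycline-induced ROR-gamma expression; compound exposure lasted 16 hr before ATP read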); conditions: RORgamma reporter cell line viability counter screen; series mostly up to 92.2 µM
How it was run: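 Steps: seed CHO cells bearing TET-inducible ROR and ROR response element-luciferase; rest 5 hr at 37 C; add compound, then doxycycline; incubate 16 hr; add CellTiter-Glo and read luminescence as ATP-based viability.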

[17] = molecular target: Estrogen receptor (Homo sapiens) (UniProt P03372); test: qHTS assay for small molecule agonists of estrogen receptor alpha signaling (AID 588514); conditions: ER-alpha-UAS-bla HEK293, beta-lactamase ratio, 18 h; series mostly up to 76.8 µM; note: nearly all actives have a fitted effect of over 70% in size; note: potency is the fitted concentration of half-maximal effect
Estrogen receptor (Homo sapiens), sequence (P03372 whole entry, looked up): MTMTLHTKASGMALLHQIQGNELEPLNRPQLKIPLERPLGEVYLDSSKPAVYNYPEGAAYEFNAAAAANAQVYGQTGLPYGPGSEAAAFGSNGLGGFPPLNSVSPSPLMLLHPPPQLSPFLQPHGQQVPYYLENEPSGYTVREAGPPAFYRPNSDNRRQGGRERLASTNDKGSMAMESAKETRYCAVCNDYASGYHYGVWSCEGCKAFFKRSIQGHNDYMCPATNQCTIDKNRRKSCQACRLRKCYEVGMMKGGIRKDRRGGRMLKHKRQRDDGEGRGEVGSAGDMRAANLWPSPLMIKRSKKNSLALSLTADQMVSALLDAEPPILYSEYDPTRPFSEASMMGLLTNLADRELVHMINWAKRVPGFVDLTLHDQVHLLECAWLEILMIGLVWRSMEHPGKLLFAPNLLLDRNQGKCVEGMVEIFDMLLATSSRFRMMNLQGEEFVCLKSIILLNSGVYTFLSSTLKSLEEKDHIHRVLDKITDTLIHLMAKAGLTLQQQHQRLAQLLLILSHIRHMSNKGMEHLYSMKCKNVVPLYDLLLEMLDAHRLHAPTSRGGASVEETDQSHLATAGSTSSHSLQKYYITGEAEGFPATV
How it was run: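 Efficacy is expressed against 20 nM 17-beta-estradiol (100%) and DMSO basal (0%); EC50 from Hill equation. Assay: beta-lactamase reporter in ER-alpha-UAS-bla HEK 293 cells, 18 h compound incubation, CCF4 detection.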

[18] = Cell Viability - NIH 3T3 (AID 541; active = well fitted curve in the direction sought with a large enough effect; an effect the other way counts as inactive or inconclusive;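 note: cells exposed to compound for 40 hours; nearly all actives have a fitted effect of over 25% in size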; note: potency is the fitted concentration of half-maximal effect); conditions: NIH 3T3 cell viability, qHTS; activity change, negative = cytotoxicity: at 92.2 µM (top of the series)
How it was run: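 Cells seeded at 1000/well, rested 5 hr at 37 °C, then dosed and incubated 40 hr at 37 °C. CellTiter-Glo added, 20 min room temperature, luminescence read. AC50 by Hill fit.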

[19] = molecular target: Mitogen-activated protein kinase 10 (Mus musculus) (UniProt Q61831); test: JNK3 AlphaScreen Assay (AID 530; active = well fitted curve in either direction with a large enough effect, not every such curve was filed as active;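 note: kinase came from lysate of stimulated human HepG2 cells; signal reports phosphorylation of biotinylated GST-cJun 1-79 at Ser73 with 10 µM ATP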); conditions: JNK3 lysate, c-Jun phosphorylation; series mostly up to 57.1 µM
How it was run: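 qHTS titrations with 15 min compound pre-incubation before adding ATP (10 uM final). Read-out: AlphaScreen of Ser73-phosphorylated biotin-GST-cJun using HepG2 lysate JNK3 activated by IL-1β and TNFα.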

[20] = qHTS assay to identify small molecules that stimulate interleukin-8 (IL-8) secretion (AID 651758; active = well fitted activation curve with a large enough effect in the signal ratio; the % refers to the signal ratio); conditions: HTRF ratio (665/615); series mostly up to 92.2 µM
How it was run: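 Secreted IL-8 measured homogeneously by TR-FRET (two labelled anti-IL-8 antibodies, 1-3 h at room temperature) after a 16 h, 37 C compound treatment of THP-1 cells at 2000 cells/well.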

Row | SMILES | Potency [1] | Potency [2] | Potency [3] | Potency [4] | max response [5] | outcome [6] | outcome [7] | Potency [8] | outcome [9] | outcome [10] | activity change % (negative = inhibition) [11] | Potency [12] | activation [13] | activation [14] | outcome [15] | Potency [16] | Potency [17] | Potency [18] | Potency [19] | Potency [20]
1 | COc1cc(-c2ccc(N)c(OC)c2)ccc1N | > 92 µM (inactive) | > 92 µM (inactive) | inactive | inactive | 17.7% and -36% | inactive | inactive | inactive | inactive | inactive | 4.52% (inactive) and 5.28% (inactive) and -5.71% (inactive) | 1.06 µM (active) and 2.17 µM (active) | 0.354% (inactive) and 3.2% (inactive) and 2.92% (inactive) |  |  |  |  |  |  | 
2 | BrC(Br)Br | > 92 µM (inactive) | > 92 µM (inactive) |  | inactive |  |  | inactive |  | inactive | inactive | -8.09% (inactive) |  | 0.744% (inactive) | -1.59% (inactive) | inactive | inactive |  |  |  | 
3 | ClCc1ccccn1 | > 92 µM (inactive) | > 92 µM (inactive) | inactive | inactive | 3.34% | inactive |  | inactive | inactive | inactive | -1.68% (inactive) | inactive |  | 7.32% (inactive) and 6.72% (inactive) | inactive | inactive | inactive |  |  | 
4 | Cc1cc(-c2ccc(N)c(C)c2)ccc1N | > 92 µM (inactive) | > 92 µM (inactive) | inactive |  |  |  | inactive | inactive | inactive | inactive | 4.51% (inactive) and -14.4% (inactive) | 12.2 µM (active) and 6.86 µM (active) |  |  |  | inactive | 22.4 µM (active) | inactive |  | 
5 | COC(=O)Nc1nc2ccccc2[nH]1 | > 92 µM (inactive) |  |  |  | -45% | inactive | inactive | inactive | inactive | inactive | -22.5% (inactive) and -22.8% (inactive) | 61.1 µM (active) |  | -11.7% (inactive) |  | inactive |  | 6.31 µM (active) | inactive | 
6 | Clc1cccc2ccccc12 | > 92 µM (inactive) |  |  | inactive | -15.1% | inactive |  |  | inactive | inactive | -4.95% (inactive) | inactive | 0.856% (inactive) |  |  | inactive |  | inactive | inactive | inactive
7 | Clc1ccc(Cl)c(Cl)c1 | > 92 µM (inactive) |  |  | inactive | -17.8% and 7% | inactive |  | inactive |  |  | -0.795% (inactive) and 9.45% (inactive) | inactive |  |  |  | inactive |  | inactive | inactive | 
8 | CC(C)[C@]12CC(=O)[C@H](C)[C@H]1C2 | > 92 µM (inactive) |  | inactive |  | 17.2% and -10.4% | inactive |  | inactive | inactive | inactive | -3.76% (inactive) and 6.48% (inactive) | inactive | -0.354% (inactive) and -5.97% (inactive) |  |  | inactive |  |  | inactive | 
